# Reference: the supplement of paper PMC3334620
# Over roughly 33,000 sequences, “E-score (-0.5 to 0.5)” has its median near -0.04; the highest 2% begin near 0.36. The list comes from a sample in which the highest values are over-represented; it also holds similar and randomly drawn sequences.
# Target: T1, Hmlalpha2 (UniProt P0CY09)
# T1 sequence: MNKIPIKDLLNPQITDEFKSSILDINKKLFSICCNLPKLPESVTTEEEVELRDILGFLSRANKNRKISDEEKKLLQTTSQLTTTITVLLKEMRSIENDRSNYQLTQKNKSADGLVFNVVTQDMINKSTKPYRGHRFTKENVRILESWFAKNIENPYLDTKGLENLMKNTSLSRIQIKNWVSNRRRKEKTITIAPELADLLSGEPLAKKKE
# Assay: PBM E-score (8-mer binding enrichment) (E-score (-0.5 to 0.5)); higher = stronger / more preferred TF binding
# Details: protein concentration: 200 nM; construct: GST-full length
# Procedure: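 Universal 'all 10-mer' protein binding microarrays (Agilent AMADID 015681) probed with GST-tagged S. cerevisiae TFs (full-length or DBD) made by in vitro transcription/translation (PURExpress), about 100-200 nM. Bound TF was detected with fluorescent anti-GST. Each ungapped 8-mer (which stands for itself and its reverse complement) is scored by the PBM enrichment score (E-score), a modified Wilcoxon-Mann-Whitney statistic from -0.5 to +0.5, computed with the Universal PBM Analysis Suite. Scale: above 0.35 generally sequence-specific binding.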
row,Sequence,PBM E-score
1,ACGCTACG,0.0651
2,GAACTCTA,0.123
3,CCAGGCAA,-0.265
4,CCCCTGTC,-0.152
5,TCATACAA,0.0397
6,CGTTTAGA,-0.00881
7,GAAAATTC,-0.0326
8,CAACACAC,0.349
9,ACCAACAA,0.198
10,CCCAATCA,-0.113
11,CCATGGTA,0.00138
12,AAGACACA,0.183
13,ACATGCCG,0.356
14,ACCTACTA,0.081
15,GGTGAGTA,0.135
16,GTACACAC,0.357
17,GTTTTACA,0.408
18,CCCTCAGA,-0.285
19,GATGTTAA,0.383
20,CACCGGGC,-0.256
21,TAATGTGA,0.19
22,GACACGGC,0.223
23,GTTACATA,0.421
24,CACGGCTC,-0.0568
25,AACTAGGG,-0.094

row,Sequence,PBM E-score
1,ATTACGCG,0.467
2,ACTACATA,0.378
3,GATTACAA,0.438
4,CAACATAA,0.359
5,AGCATGTA,0.458
6,ATGTAGAC,0.391
7,GTTAACCA,0.285
8,GATTAACC,-0.108
9,CAGGCCCA,-0.135
10,ATTGTGTC,0.233
11,AGCGTTGG,-0.0565
12,CACGCCCC,0.0158
13,AGCACGAT,0.147
14,ATGGTGAA,-0.0612
15,CCTTGTTC,-0.0497
16,CTGTTAAC,0.304
17,TGCTAACA,0.245
18,GCCGTGCA,0.0721
19,ACCACGAG,-0.135
20,CTATGTTA,0.414
21,AGCATTGC,0.0222
22,GGAGGCTA,-0.325
23,CCTGTTAG,0.0951
24,AATATACA,0.34
25,AGAACCAT,0.116

row,Sequence,PBM E-score
1,ACAAAGGG,-0.0246
2,ACCACGAC,-0.0364
3,CGCATGTC,0.274
4,CCATGACC,-0.348
5,CATAATAA,0.281
6,ATACTACA,0.32
7,GGTGTTAC,0.223
8,GGGGCCTA,-0.31
9,GAAGGACC,-0.245
10,AATACGCT,0.234
11,CTTGTACA,0.403
12,GTCTCCAC,-0.178
13,GTGTTATA,0.444
14,CCATAGCA,-0.145
15,CACACCGC,-0.0386
16,CTTACAAC,0.301
17,CGAAGATA,-0.04
18,GAACATAA,0.191
19,AACATGGC,0.406
20,ACCCTTGC,-0.209
21,ACATGGTC,0.308
22,AGAGGCCT,-0.263
23,TCGCGTAA,0.45
24,ACTACAAT,0.137
25,ATGGCAAA,-0.00556

row,Sequence,PBM E-score
1,AACAGCTA,0.115
2,AACGTGTC,0.263
3,AGGTGTAA,0.317
4,CAATGTTA,0.284
5,GCTCAACC,-0.147
6,GCCTATGA,-0.147
7,AGTCTATC,-0.0461
8,CACTACAA,0.268
9,AACACGCA,0.412
10,CGCATTAC,0.214
11,ATGCTAAT,0.167
12,ACTGTTAA,0.208
13,AAACGCGT,0.312
14,GAGGTCAA,-0.0488
15,CCCAATGC,-0.198
16,CCATTAAG,-0.0773
17,ATCTTGTG,-0.0105
18,TTGTTAAA,0.359
19,CTTATACA,0.252
20,AACATGTA,0.484
21,AGTGTTAT,0.269
22,TTACGCAA,0.391
23,AACATAAG,0.391
24,GCTTGTTA,0.286
25,GGGTATCA,-0.118

row,Sequence,PBM E-score
1,CAAACATG,0.34
2,ACCACGGG,-0.213
3,CCCCCGTA,-0.247
4,ATGGCAAG,-0.153
5,ACGATGTA,0.376
6,AGGTGTAG,0.0925
7,CTGAGGGC,-0.3
8,ACGGCCAC,-0.128
9,AACACACA,0.391
10,CTACTACA,0.304
11,CGTGTCGC,0.214
12,TCTGTAAA,0.278
13,GTCTACAC,0.364
14,ATTGTAAA,0.374
15,ATATACAT,0.435
16,CGAGGCAA,0.126
17,CAGTGTGG,-0.13
18,GACCGTCC,-0.302
19,GGCGTTAA,0.216
20,CTGATTAA,0.141
21,CTGTATAA,0.209
22,TATTTACA,0.463
23,GCACACAA,0.155
24,AATGTATA,0.315
25,GCGTGTAA,0.486

row,Sequence,PBM E-score
1,GATACTCA,-0.0664
2,GAGTGTTA,0.21
3,GAATACAA,0.352
4,TGACATAA,0.319
5,AAGGATCT,-0.17
6,CAACTGCG,-0.126
7,AAACAACA,0.367
8,GTTACAAA,0.303
9,ACACTTGA,-0.0396
10,ACACCCAT,-0.0488
11,AATCATGA,0.0793
12,TGTGTTAA,0.471
13,GTTGTGTA,0.448
14,GCATGACA,0.188
15,CGGACGGA,-0.198
16,ATGTTAAA,0.473
17,AGGTAAAC,0.26
18,ATGTATAA,0.395
19,CGCTGAGA,-0.139
20,GGACTAGA,-0.227
21,CGGGCATC,-0.287
22,ATTACGTG,0.452
23,CTGAAAAC,0.1
24,GTGTATTA,0.421
25,ACTAACGG,-0.168

row,Sequence,PBM E-score
1,AACTGTTG,-0.104
2,ACTGTCGC,-0.165
3,CCCGTGTC,0.168
4,GTGCGTGA,0.192
5,CACCTCAC,0.0105
6,CGTATCCA,-0.0445
7,AATTGCGT,0.201
8,CTACACAC,0.391
9,TCATTAAA,0.263
10,GGTACAAA,0.138
11,AAGTACAA,0.199
12,AGTTTACG,0.278
13,ACTAACAA,0.253
14,CTTACGTA,0.307
15,TAAGTGGA,0.0716
16,ATACACTC,0.185
17,AATGTAGT,0.249
18,AACATCTG,0.128
19,CTGTATAC,0.247
20,TAACATTA,0.331
21,AAGATCAC,-5e-05
22,GGTTTATA,0.101
